Shown are actives, neighbours in structure and some others; about 3.4% of the full set was active somewhere.
PLC-beta3 inh: human PLC-beta3 inhibitors, primary screen, biochemical, fluorescence; inhibition, % at 12.2 µM; actives 0.18% (n = 370,000); Purified PLC-beta3, fluorogenic substrate; 1-phosphatidylinositol 4,5-bisphosphate phosphodiesterase beta-3 (Homo sapiens), Q01970; in the data active = inhibition above about 11%
PLCg1 inh: PLC-gamma1 enzyme inhibitors, primary screen, biochemical, fluorescence, purified enzyme; 1-phosphatidylinositol 4,5-bisphosphate phosphodiesterase gamma-1 (Homo sapiens), P19174; fluorogenic substrate; inhibition, % at 12.2 µM; actives 0.84% (n = 370,000); in the data active = inhibition above about 9.5%
ADAM10 inh: human ADAM10 inhibitors, primary screen, biochemical, QFRET, HTS. Disintegrin and metalloproteinase domain-containing protein 10 (Homo sapiens), O14672. recombinant ADAM10, EDANS/DABCYL FRET peptide cleavage, 3 h. inhibition, % at 7 µM. actives 0.62% (n = 370,000). AID 720582, 2013;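 active = inhibition above a per-campaign cutoff equal to the mean of compounds falling between control-based bounds plus 3 SD, cut at about 20% in these data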
ADAM17 inh: ADAM17 inhibitors, primary screen, biochemical, QFRET. Disintegrin and metalloproteinase domain-containing protein 17 (Homo sapiens), P78536. recombinant ADAM17, EDANS/DABCYL FRET peptide cleavage. inhibition, % at 6.95 µM. actives 0.83% (n = 370,000). AID 720648, 2013;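 active = inhibition above the mean of compounds lying between control limits plus 3 SD, set per campaign, cut at about 8.5% in these data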
HGIII-sPLA2 inh: human group III sPLA2 inhibitors, primary screen, biochemical, QFRET, BODIPY PC-A2 liposome substrate; Group 3 secretory phospholipase A2 (Homo sapiens), Q9NZ20; QFRET BODIPY PC-A2 liposome hydrolysis, fluorescence; actives 0.56% (n = 370,000); inhibition, % at 12.2 µM;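 active = inhibition above mean plus 3 SD of compounds lying within the high and low control bounds, cut at about 19% in these data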
proKLK7 act: proKLK7 zymogen activators, primary screen, biochemical, fluorescence intensity; Kallikrein-7 (Homo sapiens), P49862; purified proKLK7, EDANS-DABCYL substrate fluorescence; 100% is mature enzyme control, 0% vehicle; activation, % at 7 µM; actives 0.9% (n = 370,000); AID 652039, 2013;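 active = activation above the mean of all tested compounds plus 3 SD, computed per campaign excluding outliers beyond control limits, cut at about 13% in these data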
Target sequence (P49862 whole entry, looked up): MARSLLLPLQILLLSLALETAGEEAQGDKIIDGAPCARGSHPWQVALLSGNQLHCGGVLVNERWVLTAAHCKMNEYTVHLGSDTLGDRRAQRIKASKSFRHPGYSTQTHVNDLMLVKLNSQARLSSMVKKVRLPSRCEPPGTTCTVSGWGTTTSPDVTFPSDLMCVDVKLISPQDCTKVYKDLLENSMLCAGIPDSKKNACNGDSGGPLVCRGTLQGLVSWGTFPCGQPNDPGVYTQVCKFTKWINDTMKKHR
KLK7 act conf: proKLK7 zymogen activators, confirmation, biochemical, fluorescence intensity, triplicate; purified proKLK7, EDANS-DABCYL substrate fluorescence; scaled: vehicle 0, mature enzyme 100; actives 68% (n = 3,200); shares compounds with proKLK7 act; activation, % at 7 µM;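 active = activation, as change over the incubation, above the mean of all tested compounds plus 3 SD, cut at about 13% in these data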
EDANS-DABCYL int: EDANS-DABCYL substrate optical interference, artefact control for kallikrein-7 zymogen activator project, biochemical, fluorescence intensity, high throughput. no enzyme, 4 h; solvent 0%, active enzyme control 100%. activation, % at 7 µM. actives 80% (n = 3,200). AID 686952, 2013. shares compounds with proKLK7 act;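 active = activation above the all-compound mean plus 3 SD, ignoring values outside control-based bounds, cut at about 4.8% in these data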;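 also: value is the 4 h activation minus the activation read at time zero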
EDANS interf: EDANS fluorescence interference in dose response, no enzyme; shares compounds with proKLK7 act; EDANS-DABCYL peptide fluorescence interference; EC50, µM; actives 20% (n = 250); AID 720493;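 active = compounds that raise the fluorescence signal in this interference counterscreen, with EC50 at or below 10 µM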;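 also: intact quenched peptide substrate alone read at 355 nm excitation and 520 nm emission; signal is fluorescence gain from T0 to T4 after four hours at room temperature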
Hits are given with their value; - = inactive; . = no result given.

SMILES | PLC-beta3 inh | PLCg1 inh | ADAM10 inh | ADAM17 inh | HGIII-sPLA2 inh | proKLK7 act | KLK7 act conf | EDANS-DABCYL int | others
COC(=O)c1cc2c(c3c4cc(F)ccc4n(S(=O)(=O)c4ccc(C)cc4)c13)C(=O)N(Cc1ccccc1OC)C2 | - | - | - | - | - | - | . | .
CCOP(=O)(OCC)C(NC(=O)c1cccs1)C(F)(F)F (stereo not given) | - | - | - | - | - | 167 | 241 | 247
O=C(Cn1c(NCCO)nc2ccccc21)c1ccccc1 | - | - | - | - | - | - | . | .
COC(=O)C1CN(Cc2cn(CCOC(C)=O)nn2)CCS(=O)(=O)N1Cc1ccc(C)cc1 (stereo not given) | - | - | - | - | - | - | . | .
CC(=O)Nc1c(-c2ccccc2)nc2ncccn12 | - | - | - | - | - | 22 | 60 | 57
CCC(C)C(NS(=O)(=O)c1ccc(C)cc1)C(=O)Oc1ccc2c3c(c(=O)oc2c1)CCC3 (stereo not given) | - | - | - | - | - | 21 | 43 | 37 | EDANS interf=-
N#CC(C#N)=Cc1c[nH]c(=O)c(C#N)c1Nc1ccccc1 | - | - | - | - | - | 61.8 | 63.0 | 61.6
COC(=O)[C@H]1C[C@@]2(N3CCCCC3)c3ccccc3N[C@H]2N1S(=O)(=O)c1ccc([N+](=O)[O-])cc1 | - | - | - | - | - | - | . | .
COC(=O)[C@]12C[C@H](CC(=O)NCc3cccc(C(F)(F)F)c3)C(=O)N(Cc3ccccc3)C1=C[C@H](COCc1ccccc1)O[C@@H]2C | - | - | - | - | - | - | . | .
COC(=O)c1ccc(N2C(c3cc(OC)cc(OC)c3)=Cc3ccc(-c4ccc(C(N)=O)cc4)cc3C2CC(=O)C2CC2)cc1 (stereo not given) | - | - | - | - | - | 40 | 57 | 23 | EDANS interf=-
COc1ccc(N2C(=O)CCC(C(=O)O)C2c2ccc(F)cc2)cc1 (stereo not given) | - | - | - | - | - | - | . | .
C[C@H](O)[C@@H]1CN2CCc3ccc(N4CCOCC4)cc3[C@@H]2C[C@@H]1N(C)C(=O)c1ccccc1F | - | - | - | - | - | - | . | .
COc1cc(CNCCc2ccc(S(N)(=O)=O)cc2)ccc1OCc1ccc(Cl)cc1 | - | - | - | - | - | - | . | .
CCOC(=O)CC(=O)Nc1cc2ccc(OC)c(OC)c2cc1C(=O)OCC | - | - | - | - | - | 15.6 | - | -
CCOC(=O)CC(=O)CSc1nc(-c2cccnc2)cc(C)c1C#N | - | - | - | - | - | 33.9 | 115.5 | 122.7
c1ccc(-c2nc3nc4ccccc4nc3n2CC2CCCO2)cc1 (stereo not given) | - | - | - | - | - | 17.6 | - | 7.8
CC(C)Nc1nc(-c2ccccc2CO)c2sccc2n1 | - | - | - | - | - | 22 | 17 | 11 | EDANS interf=-
CCCN1CCN(CCCNC(=O)c2cc3c(=O)[nH]c4ccc(C)cc4c3s2)CC1 | - | - | - | - | - | 21 | - | -
O=[N+]([O-])c1ccc(O)c(C=Nc2ccc3nc(-c4ccccc4)[nH]c3c2)c1 | - | - | - | - | - | 65 | 57 | 63
O=C1c2ccccc2C(=O)N1c1ccccc1 | - | - | - | - | - | - | . | .
COC(=O)c1cc(-c2ccc(C)c(C)c2)c(=O)n2c1CCC2 | - | - | - | - | - | - | . | .
CSc1cnc2c(N)nc(N(C)C)nc2n1 | - | - | - | - | - | - | . | .
Cc1c(O)ccc2c3c(c(=O)oc12)CCCC3 | - | - | - | - | - | 32 | 71 | 64
O=C(CCn1c(=S)oc2ccccc21)N1CCCCC1 | - | - | - | - | - | - | . | .
COc1ccc(NS(=O)(=O)c2cccc(NC(=O)c3ccc(Cl)nc3)c2)cc1 | - | - | - | - | - | - | . | .
SMILES | PLC-beta3 inh | PLCg1 inh | ADAM10 inh | ADAM17 inh | HGIII-sPLA2 inh | proKLK7 act | KLK7 act conf | EDANS-DABCYL int | others
CCNC(=S)NNC(=O)c1cccn(Cc2ccc(Cl)cc2)c1=O | - | - | - | - | - | 21.7 | 32.9 | 39.4
N=c1c(C(=O)NCCc2ccccc2)cc2c(=O)n3ccccc3nc2n1CCCN1CCOCC1 | - | - | - | - | - | 29 | - | 7.7
CCCCCN1CCCCC(NC(=O)c2ccc(F)c(F)c2)C1=O (stereo not given) | - | - | - | - | - | - | . | .
CCN(CC)C(=O)CC[C@H]1CC[C@]2(CCCN(C(=O)c3ccccc3)C2)O1 | - | - | - | - | - | - | . | .
O=C(OCC#CCSc1nnc(-c2ccccc2Cl)o1)c1ccc(F)cc1 | - | - | - | - | - | . | . | .
O=C(CN1CCCC1)Nc1ccc(-c2nc3cc(NC(=O)CN4CCCC4)ccc3o2)cc1 | - | - | - | - | - | 58 | - | -
CCOc1ccc(-n2c(SCc3nc4ccccc4[nH]3)nnc2-c2cccc(Cl)c2)cc1 | - | - | - | - | - | - | . | .
CC1COCC(C)N1S(=O)(=O)c1ccc2c(c1)CCN2C(=O)C1CCC1 (stereo not given) | - | - | - | - | - | - | . | .
O=C1NC(c2ccccc2Cl)Nc2ccccc21 (stereo not given) | - | - | - | - | - | 19 | 47 | 50
CN=c1scc(-c2ccco2)n1/N=C/c1ccc(O)c(O)c1 | - | - | - | - | - | - | . | .
CC(C)Nc1ccc(Nc2ccnc3cc4ccccc4cc23)cc1 | - | - | - | - | - | - | . | .
COc1ccc2ccc3cccc[n+]3c2c1 | - | - | - | - | - | 21 | 18 | 19
COC(=O)Cc1nnn2c1[C@H](C)[C@@H](OC)c1ccccc1-2 | - | - | - | - | - | - | . | .
CCN(CC)C(=O)c1[nH]cnc1C(=O)N[C@@H](C)c1ccccc1 | - | - | - | - | - | - | . | .
CCN(CC)CCn1cnc2c([nH]c3cccc(OC)c32)c1=O | - | - | - | - | - | 67.3 | 27.9 | 30.9
Nc1nc2ccccc2cc1S(=O)(=O)c1ccccc1 | - | - | - | - | - | 13 | - | 10
Cc1ccc2nc3c(cc(C(=O)NCC4CCCO4)c(=N)n3CCCOC(C)C)c(=O)n2c1 (stereo not given) | - | - | - | - | - | 106 | 45 | 44
CC(=O)c1ccc(-c2ccc(C(=O)NCC(c3ccco3)N(C)C)o2)cc1 (stereo not given) | - | - | - | - | - | 19 | - | 12

Bioassay records from PubChem BioAssay.
